Insulin prom inh: TRM-6 insulin promoter activity inhibition; TRM-6 cells (human fetal islet line), insulin promoter-eGFP reporter, imaging; reporter expression induced with tamoxifen; AID 1273; inhibition, % at 2 µM; 0.9% of 130,000 active;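 active = inhibition above the mean plus 3 SD, with well images judged a real hit on visual review, cut at about 60% in these data, passing the limit was not always enough; inconclusive = inhibition over the cutoff but images rejected on review; inactive = inhibition not above the cutoff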
Lmaj promast: reduces viability of Leishmania major promastigotes; resazurin fluorescence viability; inhibition, % at 10 µM; 9% of 200,000 active; AID 1063; in the data active = inhibition above about 50%;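 note: promastigotes grown with compound for 44 hours at 28 °C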
KCC2 mod: modulators of human KCC2 chloride dependent transport | Q9H2X9 | KCC2 cells, thallium flux FluoZin-2 fluorescence | B-score of Tl+ flux slope (higher = more flux/activation; lower = inhibition) at 10 µM | 2.2% of 190,000 active;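 active = thallium flux slope and its plate-corrected score both differing from the plate sample mean at a set confidence after two filtering rounds, in either direction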;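 note: slope of fluorescence scaled to starting intensity during 10 to 20 s after thallium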
Target sequence (Q9H2X9 whole entry, looked up): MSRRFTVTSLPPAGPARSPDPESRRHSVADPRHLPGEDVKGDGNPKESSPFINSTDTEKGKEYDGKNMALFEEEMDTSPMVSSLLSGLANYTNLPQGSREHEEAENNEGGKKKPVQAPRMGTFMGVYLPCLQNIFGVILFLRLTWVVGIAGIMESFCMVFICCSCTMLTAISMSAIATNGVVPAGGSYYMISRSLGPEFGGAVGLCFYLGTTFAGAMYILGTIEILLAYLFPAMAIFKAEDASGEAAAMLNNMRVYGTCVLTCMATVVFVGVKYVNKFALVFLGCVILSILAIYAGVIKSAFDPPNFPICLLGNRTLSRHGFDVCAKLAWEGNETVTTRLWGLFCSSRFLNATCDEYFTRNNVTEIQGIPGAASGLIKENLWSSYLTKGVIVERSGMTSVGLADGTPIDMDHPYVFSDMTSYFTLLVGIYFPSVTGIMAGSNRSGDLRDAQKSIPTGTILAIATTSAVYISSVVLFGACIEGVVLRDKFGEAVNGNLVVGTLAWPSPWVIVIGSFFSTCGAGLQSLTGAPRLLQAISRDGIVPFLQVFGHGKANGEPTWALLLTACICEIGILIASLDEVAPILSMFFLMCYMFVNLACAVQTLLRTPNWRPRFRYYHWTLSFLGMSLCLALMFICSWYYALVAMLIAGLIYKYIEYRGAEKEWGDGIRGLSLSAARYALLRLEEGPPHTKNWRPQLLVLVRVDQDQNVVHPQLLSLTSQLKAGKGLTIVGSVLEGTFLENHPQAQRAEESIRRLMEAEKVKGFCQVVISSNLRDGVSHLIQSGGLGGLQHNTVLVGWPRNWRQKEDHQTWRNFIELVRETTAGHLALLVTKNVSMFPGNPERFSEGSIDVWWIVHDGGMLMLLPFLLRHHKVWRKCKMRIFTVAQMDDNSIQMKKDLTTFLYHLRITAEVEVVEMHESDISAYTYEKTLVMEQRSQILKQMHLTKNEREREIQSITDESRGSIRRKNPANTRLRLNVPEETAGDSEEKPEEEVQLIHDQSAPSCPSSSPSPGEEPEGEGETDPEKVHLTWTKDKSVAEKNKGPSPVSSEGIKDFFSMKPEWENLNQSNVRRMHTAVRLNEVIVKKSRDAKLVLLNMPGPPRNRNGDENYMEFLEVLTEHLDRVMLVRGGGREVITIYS
WT yeast gro inh: growth inhibition of WT yeast, mitochondrial fusion screen; inhibition, % at 10 µM; mitochondrial fusion phenotypic screen, WT strain; AID 1362; 2.1% of 190,000 active; in the data active = inhibition above about 58%; tested in S. cerevisiae
ROMK mod: modulates human ROMK potassium channel activity; 2% of 130,000 active; Tet-inducible ROMK, thallium flux fluorescence; actives lie on both sides; P48048; B-score at 10 µM;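 active = signal ratio slope over the read window, or its plate-corrected B-score, at least 3 SD from the plate mean, either direction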;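 note: B-score of the F/F0 ratio slope over 7 to 12 s after thallium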
Ins promoter up: MIN6 insulin promoter up-regulation. MIN6 insulin promoter-GFP reporter, high-content imaging; hits give high values. z-score at 5 µM. 0.3% of 190,000 active;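 active = z-score above 3 at 5 µM with at least 500 cells counted in the well; inconclusive = wells under 500 cells, flagged as cytotoxic or low count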
Each line names hits and unclear results; the compound was inactive in the other large screens. A selection: hits, their analogues and other compounds. The true share with any hit is near 12%.

CC(=O)c1ccc(OCC(O)CN2CCN(CC(O)COc3ccc(C(C)=O)cc3)CC2)cc1 (stereo not given)	none
COc1ccc2cc3cc(C(=O)NCCCN4CCc5ccccc5C4)sc3nc2c1	Lmaj promast 96
CC(C)OC(=O)c1cccc(-c2ccc(C=O)o2)c1	Lmaj promast 88.4 (no result: ROMK mod)
COc1cc(SC)ccc1C(=O)NCCOc1ccc(C)c(C)c1	WT yeast gro inh 64 (no result: Insulin prom inh)
CC(C)(CN1CCN(Cc2ccccc2)CC1)NS(=O)(=O)c1ccccc1	none (no result: Insulin prom inh, Lmaj promast, WT yeast gro inh, ROMK mod)
COc1cc2c(cc1NC(=S)Nc1cccc(C(F)(F)F)c1)oc1ccccc12	WT yeast gro inh 64.0 (no result: ROMK mod)
CCN(CC)c1ccc(/C=C2\C(=O)N(c3ccc([N+](=O)[O-])cc3)N=C2N2CCOCC2)cc1	none (no result: WT yeast gro inh, Ins promoter up)
c1coc(Cn2nnnc2CN2CCN(C3CCCC3)CC2)c1	Lmaj promast 74.0 (no result: ROMK mod)
S=c1[nH]nc(-c2n[nH]c3c2CCC3)n1/N=C/C=C/c1ccco1	none (no result: Insulin prom inh, Lmaj promast, WT yeast gro inh, ROMK mod)
CC(=O)N1N=C(c2cccc([N+](=O)[O-])c2)OC1c1ccccc1Cl (stereo not given)	none (no result: Insulin prom inh, KCC2 mod, ROMK mod)
O=C1c2ccccc2NC(c2ccc(O)cc2)N1/N=C/c1ccc(O)cc1 (stereo not given)	Lmaj promast 67
CCOC(=O)c1cccc(NC(=O)CSc2nnc(-c3ccoc3C)n2CC)c1	none (no result: Insulin prom inh)
Cc1ccccc1NC(=O)CSc1nnc(Cc2ccccc2)o1	Insulin prom inh 75.0 (no result: ROMK mod)
CCCCC1(C)Nc2ccccc2-c2nc3ccccc3n21 (stereo not given)	Lmaj promast 73.8 (no result: ROMK mod)
CCn1nc(C)c(/C=N/NC(=O)c2ccoc2C)c1C	none (no result: ROMK mod)
COCCCNC(c1ccccc1)c1ccncc1 (stereo not given)	none (no result: Insulin prom inh, Ins promoter up)
COc1ccc(O)c(C(=O)c2cc(C(=O)NCCc3ccccc3)c(=O)n(CCc3ccccc3)c2)c1	Lmaj promast 77.3
O=C1CCCC(=O)N1c1ccc(NCCOCCO)c([N+](=O)[O-])c1	none
CC(C)(C)NC(=O)C1CN(S(=O)(=O)c2ccccc2)CCN1S(=O)(=O)c1ccccc1 (stereo not given)	none (no result: ROMK mod)
CC(=O)Nc1cccc(S(C)(=O)=O)c1	none
COc1cc(NC(=O)c2cccs2)c(OC)cc1NC(=O)CCC(=O)Nc1cccc2ncccc12	none
COCCOC(=O)C1=C(N)OC2=C(C(=O)CC(C)(C)C2)C1c1cccnc1 (stereo not given)	Lmaj promast 82 (no result: KCC2 mod, ROMK mod)
CCC1(C(=O)O)NC(c2cc(OC)ccc2O)C2C(=O)N(Cc3ccccc3)C(=O)C21 (stereo not given)	none (no result: Insulin prom inh, ROMK mod)
O=C(C[n+]1cc(-c2ccccc2)n2c1CCC2)Nc1nc(-c2ccc(F)cc2)cs1	none (no result: Insulin prom inh, ROMK mod)
CN(C)S(=O)(=O)N1CCN(C(=O)N(c2ccccc2)c2ccccc2)CC1	none
CCCn1c(C(=O)OC)cc2c1ccn2-c1ccc(F)cc1	Lmaj promast 99.2 (no result: ROMK mod)
O=C(COc1ccccc1)Nc1ccccc1Oc1ccccc1	WT yeast gro inh 62 (no result: Ins promoter up)
COc1cc(/C=C2\SC(=S)NC2=O)ccc1OS(=O)(=O)c1ccccc1	Lmaj promast 63, KCC2 mod 80, WT yeast gro inh 79
CC1=Nn2c(nnc2-c2cccs2)SC1	none (no result: Ins promoter up)
CC(C)C(=O)Nc1cccc(C(=O)Nc2nnc(C(C)C)s2)c1	Lmaj promast 53 (no result: ROMK mod, Ins promoter up)
COCCCNCCCCOc1ccc(C)cc1[N+](=O)[O-]	Lmaj promast 99
O=C(Nc1ccc(F)cc1)Nc1ccc(N2CCCC2)c(S(=O)(=O)Nc2ccccc2Cl)c1	Lmaj promast 98 (no result: Ins promoter up)
O=C(Nc1nc2ccccc2n1CCN1CCOCC1)c1ccc(COc2ccccc2Br)o1	Lmaj promast 55
S=C1CCSc2ccc(Cl)cc2N1	KCC2 mod 9.8 (no result: ROMK mod)
Cc1c(Cl)cccc1NC(=S)N(Cc1cccnc1)Cc1ccccc1Cl	Lmaj promast 94.7 (no result: Insulin prom inh)
Cc1ccc2oc(-c3ccco3)nc2c1	none (no result: KCC2 mod)
CCOC(=O)c1nc(NCc2cccnc2)c2ccccc2n1	none
COc1ccc(NC(=S)NCCSc2ccc(C)cc2)c(OC)c1	none (no result: WT yeast gro inh, ROMK mod, Ins promoter up)
O=[N+]([O-])c1ccc(OCCN2CCCCCC2)cc1	none (no result: Insulin prom inh, ROMK mod)
CCn1c(=O)oc2cc(NC(=O)CCl)ccc21	Lmaj promast 70 (no result: Insulin prom inh)
CC(NO)/C(=N\O)c1cccs1 (stereo not given)	none (no result: Insulin prom inh)
Cc1ccc(-c2csc(NC(=O)c3ccc(S(=O)(=O)N4CCc5ccccc54)cc3)n2)cc1	Lmaj promast 100
COc1ccc(OC)c(S(=O)(=O)N2CCC(C(=O)Nc3cc(C)ccc3C)CC2)c1	none (no result: ROMK mod, Ins promoter up)
COc1cc(NC(=O)c2ccccc2[N+](=O)[O-])ccc1NC(=O)C(C)C	none (no result: Insulin prom inh, ROMK mod)
Clc1ccc(N=c2ssnc2Cl)nc1	WT yeast gro inh 69 (no result: ROMK mod)
O=[N+]([O-])c1ccc(/C=N/n2cnc3ccccc32)s1	Lmaj promast 100, Ins promoter up inconclusive
COc1ccc(C(C)=O)cc1CSc1nnc(Nc2ccccc2C)s1	none
OCCNCc1cc(Br)ccc1OCc1ccc(F)cc1	none (no result: Insulin prom inh)
CCOC(=O)C1(CCOc2ccccc2)CCN(Cc2cnc(C)s2)CC1	Lmaj promast 79 (no result: Insulin prom inh, KCC2 mod, Ins promoter up)
COc1nnc(-c2ccc(N3CCOCC3)c(NC(=O)C3CCCCC3)c2)c2ccccc12	none (no result: Insulin prom inh)
O=c1nc(-c2ccccc2)cc(C(F)(F)F)[nH]1	none (no result: ROMK mod)
Cc1cc(C)c2oc(-c3cccc(NC(=O)c4ccc(F)cc4)c3)nc2c1	Lmaj promast 65 (no result: ROMK mod, Ins promoter up)
COc1cc(C)nc(N2CCCC(C(=O)Nc3cccc(Cl)c3C)C2)n1 (stereo not given)	Ins promoter up 3.9 (no result: Insulin prom inh, ROMK mod)
COc1cccc(/C=N/NC(=O)c2ccccc2N(Cc2ccccc2)S(=O)(=O)c2ccccc2)c1OC	Lmaj promast 90.6 (no result: KCC2 mod, ROMK mod, Ins promoter up)
Cc1ccc(NS(=O)(=O)c2cccc(C(=O)O)c2)cc1S(=O)(=O)N1CCOCC1	Lmaj promast 57
O=C(CCn1nc(-c2ccccc2)c2ccccc2c1=O)NCC1CCCO1 (stereo not given)	WT yeast gro inh 63 (no result: KCC2 mod, Ins promoter up)
CCOC(=O)c1cc(-c2cccnc2)nn1-c1ccccn1	none (no result: ROMK mod)
CCOC(=O)C1CCN(S(=O)(=O)c2cc(Cl)c(C)cc2OC)CC1	Lmaj promast 91.3
CN(C)/N=C/c1c(O)ccc2ccccc12	none
CC(C)(C)c1ccc(-c2nc(NCc3cccnc3)c3ccccc3n2)cc1	Lmaj promast 79.8
C=C(C)C1CC=C(C)/C(=N/NC(=O)c2ccc(NC(=O)c3cccc(C)c3)cc2)C1 (stereo not given)	Lmaj promast 100 (no result: ROMK mod, Ins promoter up)
c1ccc(C2CC(c3cccs3)=NN2c2ccccc2)cc1 (stereo not given)	none (no result: Insulin prom inh, Lmaj promast, KCC2 mod, WT yeast gro inh, ROMK mod)
Cc1ccc(/C=N/N2CCN(c3ccncc3S(=O)(=O)N3CCCCC3)CC2)cc1	Lmaj promast 67
Cc1cc(=O)[nH]c(SCc2nc3ccc([N+](=O)[O-])cc3[nH]2)n1	Lmaj promast 55 (no result: ROMK mod)
Cc1ccc(-n2c(SCC(=O)NCc3ccco3)nnc2-c2cccnc2)c(C)c1	none (no result: Ins promoter up)
CCOC(=O)c1c(N2CCCCC2)c2ccccc2[nH]c1=O	Insulin prom inh 66

Source: PubChem BioAssay
